Records with an inconclusive call do not appear. Activity calls are given as the source filed them. The calls were made as follows: active = hit-call score of the fitted dose curve at least 0.9, where 1 is the maximum; inconclusive = response in the unintended direction; inactive = score below 0.9.

Broadly, the AC50 is the concentration giving half of the maximal activity seen.

In experiment [1] the target is human Dual Specificity Protein Phosphatase 3 (DUSP3), DUSP3 (gene 1845) (UniProt P51452). As to the kind of experiment: NVS_ENZ_hDUSP3: NovaScreen (NVS) Enzymatic Assay for human Dual Specificity Protein Phosphatase 3 (DUSP3) (AID 2283152).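 Also: phosphatase activity of recombinant human DUSP3 on a fluorogenic substrate without cells.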 Summed up:
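Cell-free assay with recombinant human DUSP3 and fluorogenic substrate, read by fluorescence intensity. Primary screen ran duplicate at 25 uM; actives followed up in concentration series; loss of signal versus DMSO scored.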

Experiment [2] has as its target Cytochrome P450 2C19 (Homo sapiens) (UniProt P33261). As to the kind of experiment: NVS_ADME_hCYP2C19: NovaScreen (NVS) CYP450-related Enzyme Activity (ADME) Assay for human CYP2C19 (AID 2283113).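 Also: potency for inhibition seen as loss of fluorescent signal.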 Summed up:
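Fluorescence intensity was measured 1 hour after chemicals were added to insect-cell-derived recombinant CYP2C19 with fluorogenic substrate. Decreased signal versus acetonitrile control was taken as reduced enzyme activity; initial testing used 10 uM in duplicate.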

Experiment [3] has as its target human Ephrin type-A Receptor 1 (EphA1), EPHA1 (gene 2041) (UniProt P21709). As to the kind of experiment: NVS_ENZ_hEphA1: NovaScreen (NVS) Enzymatic Assay for human Ephrin type-A Receptor 1 (EphA1) (AID 2283158).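 Also: activity is signal loss versus DMSO meaning EphA1 kinase inhibition.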 A digest of the protocol:
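Chemicals first tested in duplicate at 25 uM against recombinant EphA1 with a fluorescent substrate; those passing threshold went to singleton dose-response topping at 50 uM. Activity read 1 h later as mobility-shift fluorescence, loss of signal relative to DMSO.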

Experiment [4] concerns the target human Matrix Metalloproteinase-9 (MMP9), MMP9 (gene 4318) (UniProt P14780). In words: NVS_ENZ_hMMP9: NovaScreen (NVS) Enzymatic Assay for human Matrix Metalloproteinase-9 (MMP9) (AID 2283190).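 Also: cell-free recombinant MMP9 protease activity read by fluorescent substrate signal; active means inhibition seen as loss of fluorescence signal versus DMSO.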 Summed up: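 Inhibition was scored as loss of fluorescence signal against DMSO controls. The recombinant protease was exposed to chemicals for 1 hour before reading; initial testing used 25 uM in duplicate.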

The target in experiment [5] is human Phosphoinositide 3-kinase alpha (PI3Ka), PIK3CA (gene 5290) (UniProt P42336). In words: NVS_ENZ_hPI3Ka: NovaScreen (NVS) Enzymatic Assay for human Phosphoinositide 3-kinase alpha (PI3Ka) (AID 2283196). The protocol: NVS_ENZ_hPI3Ka is a biochemical, single-readout assay that uses extracted gene-proteins in a cell-free assay. Measurements were taken 1 hour after chemical dosing in a 384-well plate.NVS_ENZ_hPI3Ka is one of one assay component(s) measured or calculated from the NVS_ENZ_hPI3Ka assay. It is designed to make measurements of enzyme activity, a form of enzyme reporter, as detected with fluorescence intensity signals by Fluorescence and electrophoretic mobility shift technology.Data from the assay component NVS_ENZ_hPI3Ka was analyzed into 1 assay endpoint. This assay endpoint, NVS_ENZ_hPI3Ka, was analyzed in the positive analysis fitting direction relative to DMSO as the negative control and baseline of activity. Using a type of enzyme reporter, loss-of-signal activity can be used to understand changes in the enzymatic activity as they relate to the gene PIK3CA. Furthermore, this assay endpoint can be referred to as a primary readout, because this assay has produced multiple assay endpoints where this one serves a enzymatic activity function. To generalize the intended target to other relatable targets, this assay endpoint is annotated to the kinase intended target family, where the subfamily is phosphoinositol kinase.
Sequence of human Phosphoinositide 3-kinase alpha (PI3Ka), PIK3CA (gene 5290) (P42336 whole entry, looked up): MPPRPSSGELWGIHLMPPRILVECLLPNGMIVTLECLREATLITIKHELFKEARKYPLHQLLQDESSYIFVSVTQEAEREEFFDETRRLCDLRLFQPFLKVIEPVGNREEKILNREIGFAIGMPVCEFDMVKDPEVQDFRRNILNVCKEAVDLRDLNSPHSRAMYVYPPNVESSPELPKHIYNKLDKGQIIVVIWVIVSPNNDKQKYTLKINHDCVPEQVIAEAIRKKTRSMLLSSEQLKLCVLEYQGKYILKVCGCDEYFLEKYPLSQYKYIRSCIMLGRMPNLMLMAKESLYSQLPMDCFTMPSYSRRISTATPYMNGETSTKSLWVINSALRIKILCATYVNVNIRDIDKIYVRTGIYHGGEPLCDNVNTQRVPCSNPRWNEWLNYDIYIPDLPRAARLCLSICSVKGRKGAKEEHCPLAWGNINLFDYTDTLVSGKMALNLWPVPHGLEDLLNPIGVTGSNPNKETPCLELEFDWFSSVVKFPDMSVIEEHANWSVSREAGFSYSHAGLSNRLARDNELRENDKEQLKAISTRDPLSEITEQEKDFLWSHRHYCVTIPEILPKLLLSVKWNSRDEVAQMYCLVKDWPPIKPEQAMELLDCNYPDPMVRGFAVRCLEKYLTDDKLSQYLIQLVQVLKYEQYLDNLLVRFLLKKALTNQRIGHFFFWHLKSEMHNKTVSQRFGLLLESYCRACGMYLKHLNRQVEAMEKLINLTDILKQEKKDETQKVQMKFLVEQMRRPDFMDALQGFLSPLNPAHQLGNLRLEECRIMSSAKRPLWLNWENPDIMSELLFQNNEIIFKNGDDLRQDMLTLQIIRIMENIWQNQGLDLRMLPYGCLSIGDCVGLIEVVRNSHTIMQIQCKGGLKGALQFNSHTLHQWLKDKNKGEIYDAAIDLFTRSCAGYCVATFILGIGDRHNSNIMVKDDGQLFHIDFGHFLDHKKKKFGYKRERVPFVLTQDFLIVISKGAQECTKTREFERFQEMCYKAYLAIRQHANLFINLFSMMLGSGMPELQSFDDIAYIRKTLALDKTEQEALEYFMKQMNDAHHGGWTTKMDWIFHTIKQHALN
Binding assays used specific radioligands (tritiated, iodinated) with non-radioactive competitive displacement ligands in agonist or antagonist protocols (as indicated) and various reference compounds and inhibitors to titrate specific binding to receptors and transporters. Most enzyme assays (CYPs, kinases, phosphatases, proteases, HDACs) used recombinant protein and specific substrates (fluorescence mostly, some colorimetric and radioactive) and inhibitors, followed by a biochemical separation of substrate and product. All assays for the biochemical HTS were initially run in duplicate at a single concentration (10 uM for CYP450 assays and 25 uM for all others). Assay-chemical combinations meeting a pre-defined threshold (e.g., 30% inhibition and other criteria defined below) were then run in singleton concentration-response format with maximum concentration of 20 uM for CYPs and 50 uM for all others. Each assay was run with positive and negative controls, and concurrent controls on every plate. The follow-up (secondary) screen tested active chemical-pairs in concentration series, as well as a few additional assays not tested in the primary screen, some selected negative inactives, and several cases re-run in the concentration series for confirmatory purposes.

The target of experiment [6] is human Caspase 5 (CASP5), CASP5 (gene 838) (UniProt P51878). In words: NVS_ENZ_hCASP5: NovaScreen (NVS) Enzymatic Assay for human Caspase 5 (CASP5) (AID 2283137). Summed up:
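Cell-free protease assay with bacterially expressed CASP5 and a fluorescent substrate, measured at 2 h. Values fitted relative to DMSO as baseline, from concentration-response series topping at 50 uM.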

Experiment [7] deals with human Beta-secretase (BACE), BACE1 (gene 23621) (UniProt P56817). In words: NVS_ENZ_hBACE: NovaScreen (NVS) Enzymatic Assay for human Beta-secretase (BACE) (AID 2283140).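 Also: hits are inhibitors that reduce fluorescent substrate signal versus DMSO.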 A digest of the protocol:
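Recombinant BACE1 (SF9 extract) incubated with compound and fluorescent substrate, 1 h. Plates carried positive and DMSO negative controls. Initial single dose 25 uM, duplicate; confirmation by concentration series.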

For experiment [8], the target named is human Esterase Plasma (ES), BCHE (gene 590) (UniProt P06276). As to the kind of experiment: NVS_ENZ_hES: NovaScreen (NVS) Enzymatic Assay for human Esterase Plasma (ES) (AID 2283157). The protocol: NVS_ENZ_hES is a biochemical, single-readout assay that uses extracted gene-proteins from Human plasma in a cell-free assay. Measurements were taken 0.25 hour after chemical dosing in a 96-well plate.NVS_ENZ_hES is one of one assay component(s) measured or calculated from the NVS_ENZ_hES assay. It is designed to make measurements of enzyme activity, a form of enzyme reporter, as detected with absorbance signals by Colorimetric technology.Data from the assay component NVS_ENZ_hES was analyzed into 1 assay endpoint. This assay endpoint, NVS_ENZ_hES, was analyzed in the positive analysis fitting direction relative to DMSO as the negative control and baseline of activity. […] Furthermore, this assay endpoint can be referred to as a primary readout, because this assay has produced multiple assay endpoints where this one serves a enzymatic activity function. […]
Binding assays used specific radioligands (tritiated, iodinated) with non-radioactive competitive displacement ligands in agonist or antagonist protocols (as indicated) and various reference compounds and inhibitors to titrate specific binding to receptors and transporters. Most enzyme assays (CYPs, kinases, phosphatases, proteases, HDACs) used recombinant protein and specific substrates (fluorescence mostly, some colorimetric and radioactive) and inhibitors, followed by a biochemical separation of substrate and product. […]

Experiment [9] addresses human Phosphodiesterase 10 (PDE10), PDE10A (gene 10846) (UniProt Q9Y233). In words: NVS_ENZ_hPDE10: NovaScreen (NVS) Enzymatic Assay for human Phosphodiesterase 10 (PDE10) (AID 2283195). Summed up: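 Fluorescence/mobility-shift readout of PDE10A enzyme activity, taken 1 h post-dosing. Primary screen in duplicate at 25 uM; actives (e.g. ≥30% inhibition) retested as singleton concentration-response, top concentration 50 uM.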

The target of experiment [10] is human CYP2C9, CYP2C9 (gene 1559) (UniProt P11712). As to the kind of experiment: NVS_ADME_hCYP2C9: NovaScreen (NVS) CYP450-related Enzyme Activity (ADME) Assay for human CYP2C9 (AID 2283108). As for the experimental part: NVS_ADME_hCYP2C9 is a biochemical, single-readout assay that uses extracted gene-proteins from SF9 in a cell-free assay. Measurements were taken 0.75 hour after chemical dosing in a 96-well plate.NVS_ADME_hCYP2C9 is one of one assay component(s) measured or calculated from the NVS_ADME_hCYP2C9 assay. It is designed to make measurements of enzyme activity, a form of enzyme reporter, as detected with fluorescence intensity signals by Fluorescence technology.Data from the assay component NVS_ADME_hCYP2C9 was analyzed into 1 assay endpoint. This assay endpoint, NVS_ADME_hCYP2C9, was analyzed in the positive analysis fitting direction relative to Acetonitrile as the negative control and baseline of activity. Using a type of enzyme reporter, loss-of-signal activity can be used to understand changes in the enzymatic activity as they relate to the gene CYP2C9. Furthermore, this assay endpoint can be referred to as a primary readout, because this assay has produced multiple assay endpoints where this one serves a enzymatic activity function. To generalize the intended target to other relatable targets, this assay endpoint is annotated to the cyp intended target family, where the subfamily is xenobiotic metabolism. […]

Sequence of human Ephrin type-A Receptor 1 (EphA1), EPHA1 (gene 2041) (P21709 whole entry, looked up): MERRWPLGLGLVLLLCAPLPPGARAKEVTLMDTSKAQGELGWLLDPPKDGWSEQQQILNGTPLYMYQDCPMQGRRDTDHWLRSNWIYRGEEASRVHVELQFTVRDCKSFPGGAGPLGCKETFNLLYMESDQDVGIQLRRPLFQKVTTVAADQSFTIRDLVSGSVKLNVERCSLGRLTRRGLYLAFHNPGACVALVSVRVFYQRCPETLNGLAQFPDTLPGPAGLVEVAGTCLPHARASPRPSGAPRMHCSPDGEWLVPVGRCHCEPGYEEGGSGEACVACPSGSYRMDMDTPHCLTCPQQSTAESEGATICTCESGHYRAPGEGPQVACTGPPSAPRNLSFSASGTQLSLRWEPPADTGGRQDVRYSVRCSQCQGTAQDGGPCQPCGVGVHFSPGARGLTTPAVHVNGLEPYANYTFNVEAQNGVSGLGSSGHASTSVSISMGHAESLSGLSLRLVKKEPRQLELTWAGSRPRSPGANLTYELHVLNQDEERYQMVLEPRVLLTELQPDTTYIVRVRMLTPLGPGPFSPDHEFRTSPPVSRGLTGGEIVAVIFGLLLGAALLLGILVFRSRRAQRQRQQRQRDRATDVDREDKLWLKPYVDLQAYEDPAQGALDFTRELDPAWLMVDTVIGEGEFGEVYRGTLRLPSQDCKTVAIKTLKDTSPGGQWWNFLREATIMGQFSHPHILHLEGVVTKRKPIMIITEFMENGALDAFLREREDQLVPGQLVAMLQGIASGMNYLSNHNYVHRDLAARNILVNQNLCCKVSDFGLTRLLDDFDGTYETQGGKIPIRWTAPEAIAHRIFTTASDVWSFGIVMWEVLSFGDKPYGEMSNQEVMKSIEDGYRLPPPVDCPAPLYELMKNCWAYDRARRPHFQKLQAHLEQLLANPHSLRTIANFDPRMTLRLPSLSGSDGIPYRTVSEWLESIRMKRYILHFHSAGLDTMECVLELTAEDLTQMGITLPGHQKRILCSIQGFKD
Sequence of human Caspase 5 (CASP5), CASP5 (gene 838) (P51878 whole entry, looked up): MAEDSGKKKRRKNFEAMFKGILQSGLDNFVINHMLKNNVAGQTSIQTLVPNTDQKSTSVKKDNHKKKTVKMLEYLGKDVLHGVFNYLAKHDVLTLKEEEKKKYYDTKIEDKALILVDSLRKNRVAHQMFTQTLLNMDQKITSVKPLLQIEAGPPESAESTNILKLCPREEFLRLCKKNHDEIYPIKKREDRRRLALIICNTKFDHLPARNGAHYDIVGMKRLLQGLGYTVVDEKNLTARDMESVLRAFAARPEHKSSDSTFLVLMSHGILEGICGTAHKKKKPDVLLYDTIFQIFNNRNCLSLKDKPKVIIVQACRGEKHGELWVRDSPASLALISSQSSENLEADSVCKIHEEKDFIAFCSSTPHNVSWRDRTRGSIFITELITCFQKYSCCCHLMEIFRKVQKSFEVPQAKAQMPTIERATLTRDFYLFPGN
Sequence of human Dual Specificity Protein Phosphatase 3 (DUSP3), DUSP3 (gene 1845) (P51452 whole entry, looked up): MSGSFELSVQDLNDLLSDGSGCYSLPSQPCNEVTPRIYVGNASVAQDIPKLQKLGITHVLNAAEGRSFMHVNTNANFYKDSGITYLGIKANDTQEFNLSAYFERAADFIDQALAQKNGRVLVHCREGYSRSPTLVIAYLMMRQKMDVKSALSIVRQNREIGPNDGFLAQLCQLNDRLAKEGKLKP
Sequence of human Beta-secretase (BACE), BACE1 (gene 23621) (P56817 whole entry, looked up): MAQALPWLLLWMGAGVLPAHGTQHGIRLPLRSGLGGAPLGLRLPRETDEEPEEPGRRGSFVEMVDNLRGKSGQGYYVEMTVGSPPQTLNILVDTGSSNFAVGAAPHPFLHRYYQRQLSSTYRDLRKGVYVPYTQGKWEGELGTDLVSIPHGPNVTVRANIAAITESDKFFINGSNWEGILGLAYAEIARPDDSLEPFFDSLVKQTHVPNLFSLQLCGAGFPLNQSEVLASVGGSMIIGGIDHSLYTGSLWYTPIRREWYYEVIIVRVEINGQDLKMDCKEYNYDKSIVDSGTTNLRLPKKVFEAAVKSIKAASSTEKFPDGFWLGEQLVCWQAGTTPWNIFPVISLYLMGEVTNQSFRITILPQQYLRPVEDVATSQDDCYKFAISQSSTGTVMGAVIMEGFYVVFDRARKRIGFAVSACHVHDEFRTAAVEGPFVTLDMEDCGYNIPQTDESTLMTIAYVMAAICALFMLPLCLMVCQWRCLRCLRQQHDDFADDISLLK
Sequence of human Matrix Metalloproteinase-9 (MMP9), MMP9 (gene 4318) (P14780 whole entry, looked up): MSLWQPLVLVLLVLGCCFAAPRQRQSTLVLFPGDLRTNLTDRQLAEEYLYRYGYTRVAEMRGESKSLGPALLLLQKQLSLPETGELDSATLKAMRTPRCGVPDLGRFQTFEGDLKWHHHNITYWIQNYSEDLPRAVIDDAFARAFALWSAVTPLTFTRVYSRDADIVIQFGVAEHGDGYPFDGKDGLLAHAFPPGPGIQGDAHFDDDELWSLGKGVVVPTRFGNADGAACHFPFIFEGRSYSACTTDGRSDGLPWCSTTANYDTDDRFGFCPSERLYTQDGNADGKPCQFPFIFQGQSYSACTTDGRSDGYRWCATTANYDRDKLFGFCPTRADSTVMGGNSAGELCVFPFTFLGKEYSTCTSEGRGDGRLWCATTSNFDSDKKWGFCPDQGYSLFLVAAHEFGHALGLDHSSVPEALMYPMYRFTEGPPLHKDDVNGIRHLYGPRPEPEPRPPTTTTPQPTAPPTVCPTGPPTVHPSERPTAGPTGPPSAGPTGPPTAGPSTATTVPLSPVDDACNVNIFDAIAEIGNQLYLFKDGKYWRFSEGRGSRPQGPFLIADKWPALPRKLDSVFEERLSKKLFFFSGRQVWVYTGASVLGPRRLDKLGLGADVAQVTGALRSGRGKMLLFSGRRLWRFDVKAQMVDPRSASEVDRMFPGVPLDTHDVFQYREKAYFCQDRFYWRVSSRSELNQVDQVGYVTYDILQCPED
Sequence of human Phosphodiesterase 10 (PDE10), PDE10A (gene 10846) (Q9Y233 whole entry, looked up): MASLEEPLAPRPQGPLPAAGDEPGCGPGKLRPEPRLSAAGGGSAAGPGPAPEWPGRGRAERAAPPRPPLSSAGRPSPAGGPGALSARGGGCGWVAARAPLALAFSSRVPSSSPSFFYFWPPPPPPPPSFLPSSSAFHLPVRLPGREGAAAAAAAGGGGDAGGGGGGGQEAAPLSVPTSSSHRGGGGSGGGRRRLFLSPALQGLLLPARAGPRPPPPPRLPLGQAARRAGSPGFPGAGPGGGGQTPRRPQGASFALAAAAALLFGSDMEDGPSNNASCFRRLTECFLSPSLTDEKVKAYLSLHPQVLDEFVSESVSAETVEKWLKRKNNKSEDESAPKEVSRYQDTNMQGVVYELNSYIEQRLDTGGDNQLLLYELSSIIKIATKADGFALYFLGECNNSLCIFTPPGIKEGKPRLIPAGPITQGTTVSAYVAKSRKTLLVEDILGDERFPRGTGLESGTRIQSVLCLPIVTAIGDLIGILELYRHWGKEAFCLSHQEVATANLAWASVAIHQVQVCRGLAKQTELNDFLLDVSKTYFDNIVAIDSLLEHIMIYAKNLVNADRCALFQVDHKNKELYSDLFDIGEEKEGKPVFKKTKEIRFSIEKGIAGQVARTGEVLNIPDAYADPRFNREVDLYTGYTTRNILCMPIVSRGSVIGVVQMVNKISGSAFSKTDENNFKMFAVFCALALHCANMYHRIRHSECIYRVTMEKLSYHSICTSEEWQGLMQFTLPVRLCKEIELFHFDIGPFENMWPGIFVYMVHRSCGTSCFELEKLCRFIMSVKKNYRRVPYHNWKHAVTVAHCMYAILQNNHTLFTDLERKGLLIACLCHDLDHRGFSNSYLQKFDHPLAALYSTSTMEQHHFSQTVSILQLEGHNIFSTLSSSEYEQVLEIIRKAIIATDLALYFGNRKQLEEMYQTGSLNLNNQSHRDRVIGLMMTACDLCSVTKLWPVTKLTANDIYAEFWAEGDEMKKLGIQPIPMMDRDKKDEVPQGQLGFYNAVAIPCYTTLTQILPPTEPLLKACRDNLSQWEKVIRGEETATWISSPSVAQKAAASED

Consider `O=C1CCC(=O)N1Cl`, for which the AC50 in experiment [1] was 16.5 µM (active). For `COc1ccc2nc(N)sc2c1`, the AC50 in [2] was 0.319 µM (active).

Turning to `CNC(=S)N(C)C`, the AC50 in experiment [3] was 18.6 µM (active); in experiment [4] it was 1.04 µM (active). In experiment [5], the outcome was inactive. As for `c1ccc2c(c1)ccc1cc3c(ccc4ccccc43)cc12`, the AC50 in [6] is 5.15 µM (active); in [7] it was 13 µM (active); in experiment [4], 4.46 µM (active). On to `c1ccc2c(c1)ccc1ncccc12`, for which the AC50 in experiment [8] was 20.2 µM (active). `NC(=O)NNC(N)=O`: the call in experiment [9] was inactive. Same read-out and setting: then `CC1OC1C1CCC2(C)OC2C1` (centres undefined), with “inactive”; and `OCCCS`, with “inactive”; and `O=C1CCCC(=O)O1`, with “inactive”. With `CCCCCCCCCCCCCCCC[N+](C)(C)CC`, the AC50 in experiment [2] was 2.31 µM (active); in experiment [7] it was 6.41 µM (active); in experiment [1], 20.8 µM (active); in experiment [5], 1.95 µM (active). Also, the compound was called inactive in experiment [3], in experiment [4] and in experiment [9]. As to `N#[N+]c1ccc2c(S(=O)(=O)[O-])cccc2c1O`, the AC50 in experiment [6] is 9.03 µM (active); in [1], 14.9 µM (active). The call in experiment [3] and in experiment [5] was inactive. On to `O=CN1CCCCC1`, for which the result in [9] was inactive. As for `CCCCC/C=C\C/C=C\CCCCCCCC(=O)OC`, the AC50 was 6.47 µM (active) in experiment [2] and 6.61 µM (active) in experiment [6]. As to `Cc1cc(C)c(C)c(C)c1`, the compound was classed as inactive in experiment [3] and in [5]. Turning to `C=C(C)C(=O)OCC(C)C`, the outcome in experiment [9] was inactive.

As to `CCC(CC)C(=O)O`, in experiment [3], the AC50 was 4.56 µM (active). `CCCCCCCCCCc1ccccc1`: in experiment [9], the call was inactive.

With `Cc1ccc(N)c([N+](=O)[O-])c1`, the AC50 in experiment [3] is 43.4 µM (active); in experiment [9] it was 25 µM (active). For the same compound, in [5], the outcome was inactive.

Take `CCC(C)C=O` (centres undefined): the AC50 is 8.8 µM (active) in [4] and 16.2 µM (active) in experiment [9]. With `CC(C)(C)c1n[nH]c(=O)n(N)c1=O`, the call in experiment [9] was inactive. On to `COCCOCCOCCOCCOC`, for which the call in experiment [3] and in experiment [5] was inactive.

Regarding `CC1(C)S[C@@H]2[C@H](NC(=O)COc3ccccc3)C(=O)N2[C@H]1C(=O)O`, the outcome in experiment [7] was inactive.

With `O=Nc1ccc(O)cc1`, in experiment [6], the AC50 was 13.5 µM (active). In addition, the compound was called inactive in experiment [9].

In the case of `CCOC(=O)[C@H](C)O`, the result in experiment [9] was inactive. For `CC(C)(c1cc(Br)c(OCCO)c(Br)c1)c1cc(Br)c(OCCO)c(Br)c1`, the AC50 was 0.879 µM (active) in [10], 1.8 µM (active) in experiment [2], 20.2 µM (active) in experiment [9] and 2.62 µM (active) in experiment [5]. Also, the call in experiment [3] was inactive. For `CCCOC(=O)CCCCC(=O)OCCC`, the concentration at half-maximal activity (AC50) in experiment [5] is 2 µM (active). For the compound `C=CCOCC(O)CCl` (centres undefined), the result in [6] and in experiment [7] was inactive.

In the case of `Nc1cccc(C(F)(F)F)c1`, the compound was called inactive in experiment [9]. On the same count and under the same terms, the result for `Cn1c(=O)[nH]c2ncn(C)c2c1=O` reads “inactive”. As to `Cc1ccc(C2OC[C@@H]3OC(c4ccc(C)cc4)O[C@H]([C@H](O)CO)[C@@H]3O2)cc1` (some centres undefined), the outcome in experiment [9] was inactive. As to `C#CC1(O)CC[C@H]2[C@@H]3CCC4=CCCC[C@@H]4[C@H]3CC[C@@]21C` (some centres undefined), the AC50 in experiment [2] is 0.032 µM (active). With `C=C(C)CCO`, the AC50 in experiment [9] was 38.2 µM (active). In the case of `CCCCC(CC)COC(=O)c1ccccc1O` (centres undefined), the AC50 in experiment [7] is 11.1 µM (active). For `C/C=C\C/C=C/CCCCCCCCOC(C)=O`, the figures for the half-maximal activity concentration (AC50) in experiment [10], in [2] and in [4] were 3.9 µM (active), 0.065 µM (active) and 13.7 µM (active), respectively. The compound was classed as inactive in experiment [3]. Take `S=C(NC1CCCCC1)NC1CCCCC1`: in experiment [3], the compound was classed as inactive. The AC50 in [4] was 6.33 µM (active).
